# Screening data deposited in PubChem by National Center for Advancing Translational Sciences (NCATS).
# Sampled rows, rich in hits. Any-hit rate of the full collection: about 2.7%.
# Akt phos inh: Akt phosphorylation inhibition | Neuro2A IGF-stimulated pAkt S473 HTRF, 20 min; stronger effect = lower value | activity change, % for hits at 50 µM | 360,000 tested, 0.32% active; in the data active = activity change below about -80%; inconclusive = mostly about -51% to -80%; also: % is scaled to controls: 0 for no effect and ±100 for the full control effect
#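 Neuro2A cells (4,500/well, DMEM with 0.5% FBS) were treated with compound at a single 50 µM final concentration, stimulated with 6 nM IGF for 20 min at 37 °C, and lysed. Phospho-Akt Ser473 was read by HTRF as 665/615 ratio ×10^4.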
# ClpP mod: qHTS Assay for Activators of ClpP. ATP-dependent Clp protease proteolytic subunit (Bacillus subtilis (strain 168)), P80244. purified B. subtilis ClpP, FRET peptide cleavage, 20 min. Potency, µM (series often up to 57.5 µM), inactives show at the highest dose activity change, negative = active. 340,000 tested, 1.9% active; active = well fitted falling curve with a large enough effect; inconclusive = small, poorly fitted or top-dose-only effect; inactive = no such curve, though single readings can be large or run the other way; also: potency is read from the fitted curve at half-maximal effect; the source files actives as falling curves though it sought activators and does not explain the sign; nearly all actives have a fitted effect of over 65% in size
# Target sequence (P80244 whole entry, looked up): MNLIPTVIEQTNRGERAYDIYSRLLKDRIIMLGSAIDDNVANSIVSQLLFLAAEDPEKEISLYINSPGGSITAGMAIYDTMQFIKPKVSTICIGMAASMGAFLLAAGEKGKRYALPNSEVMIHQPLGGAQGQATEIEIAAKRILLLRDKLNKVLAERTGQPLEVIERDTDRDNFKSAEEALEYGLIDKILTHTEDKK
#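 Buffer: 100 mM Tris/HCl pH8, 100 mM KCl, 0.05% low protease BSA, 2.5% glycerol, 0.01% Tween-20. ClpP 10 microg/mL final; 20 min RT; delta FRET normalized to ADEP and DMSO controls.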
# RXFP1 ag: activates the human relaxin receptor RXFP1 | Q9HBX9 | HEK293T-RXFP1 cAMP TR-FRET, 30 min; response scale: percent of porcine relaxin response, buffer zero | Potency, µM (doses to about 57.5 µM), inactives show top-dose activation, most hits filed as activators | 370,000 tested, 0.3% active | AID 2676; active = well fitted activation curve with a large enough effect; inconclusive = small, poorly fitted or top-dose-only effect; also: potency is read from the fitted curve at half-maximal effect; % is scaled to controls: 0 for no effect and ±100 for the full control effect; nearly all actives have a fitted effect of over 60% in size
#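 HEK293T cells stably expressing RXFP1 were pretreated with the PDE4 inhibitor Ro 20174, exposed to compounds for 30 min at 37C, lysed, and cAMP was read by TR-FRET. Data normalized to buffer (basal) and 29 nM porcine relaxin (100%).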
# gsp agonist: activates gsp, the McCune-Albright syndrome mutation | gsp mutant cells, cAMP HTRF, 30 min | Potency, µM (doses to about 76.9 µM), without a hit: at the top dose activation (cAMP increase), hits mostly activators | AID 624287 | 340,000 tested, 0.13% active; active = well fitted activation curve with a large enough effect; inconclusive = small, poorly fitted or top-dose-only effect, or another doubt; inactive = no such curve, though single readings can be large or run the other way; cell line not stated here;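 also: phosphodiesterase inhibitor Ro 20-1724 added with compounds to block cAMP breakdown; potency is read from the fitted curve at half-maximal effect; nearly all actives have a fitted effect of over 60% in size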
#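 Cells stably selected in G418 were plated at 2000/well, grown 16-24 hr, then given compounds in DMSO with the PDE inhibitor […] (300 uM solution added) for 30 min at 37C; cAMP was read by HTRF.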
# RXFP1 antag: blocks the human relaxin receptor RXFP1; AID 1259400; HEK293-RXFP1, relaxin-stimulated cAMP HTRF, 30 min; stronger effect = lower value; activity change, negative = inhibition, % at 57.5 µM; 350,000 tested, 0.59% active;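 active = activity change of -60% or lower, but not beyond a set lower limit; inconclusive = change between -60% and -40%, or beyond the set limit; inactive = change above -40%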; also: % is scaled to controls: 0 for no effect and ±100 for the full control effect
# gsp antag: antagonizes gsp, the McCune-Albright syndrome mutation; gsp-mutant cells, cAMP HTRF, 30 min; Potency, µM (series often up to 76.9 µM), inactives show at the top dose activity change, negative = inhibition, hits mostly inhibitors; 340,000 tested, 0.4% active; calls by dose curve; cell line not stated here;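 also: intracellular cAMP measured with PDE inhibitor Ro 20-1724 present during compound exposure; potency is read from the fitted curve at half-maximal effect; % is scaled to controls: 0 for no effect and ±100 for the full control effect; nearly all actives have a fitted effect of over 65% in size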
#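 Cells, 2000/well, grown 16–24 h in DMEM 10% FBS with 0.5 mg/ml G418, then compounds plus […] (300 uM addition stock), 30 min at 37C. cAMP read by HTRF (cAMP-d2 and anti-cAMP antibody-K in lysis buffer) after 30 min RT.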
# * hit, by the source's call; i = inactive; ? = inconclusive; · = not tested or not shown; ! = not confirmed by another sample; [ ] = another dose, or the depositor's remark.
SMILES,Akt phos inh,ClpP mod,RXFP1 ag,gsp agonist,RXFP1 antag,gsp antag
CCCC(=O)NC(=S)Nc1ccccc1C(F)(F)F,i,1%,1%,?,-7,-7%
CCCc1[nH]c(=O)c(C#N)c2c1COC(C)(C)C2,i,25µM*,2%,-2%,-10,12%
O=C(COC(=O)c1ccccc1O)Nc1cccc(S(=O)(=O)NC2=NCCCCC2)c1,i,·,6%,-3%[15.4 µM],1,-8%
CCCCOc1ncnc2c1[nH]c1ccc(OC)cc12,i,?,1%,-2%,-4,11%
CCOC(=O)Cc1nnc(Nc2cccc(C)c2)c2ccccc12,-109%*,0%,0%,3%,10,-14%
O=C(c1ccc(Cn2c(=S)[nH]c3ccc(N4CCOCC4)cc3c2=O)cc1)N1CCN(c2ccc(F)cc2)CC1,i,20µM*,11%,0%[15.4 µM],-16,?
COc1ccc(-c2cc(-c3ccccc3)c(C#N)c(SCC(=O)Nc3ncc(C)s3)n2)cc1,i,7.9µM*,1%,10%,-12,-11%
CCOC(=O)C(=O)N=Nc1c(O)[nH]c2ccccc12,i,22µM*,1%,-14%,-3,-2%
COC(=O)CNC(=O)COC(=O)c1cc(Cl)cc(Cl)c1N,i,2.8µM*,3%,-22%,10,7%
COc1ccc(C(=O)N2CCCC(c3nc(-c4ccc(OC)c(OC)c4)no3)C2)c(OC)c1 (stereo not given),i,28µM*,-1%,-39%,2,-15%
CS(=O)(=O)c1nc(-c2ccc(F)cc2)cc(C(F)(F)F)n1,i,·,3%,-15%,-22,-4%
CC1(C)CC(NC(=O)COc2ccc3ccccc3c2)CC(C)(C)N1,-115%*,-2%,1%,-4%,-2,3%
O=C(OCC(=O)N1CCC(c2ccccc2)=N1)c1ccc(Cl)s1,i,-7%,·,20%,-2,-13%
CCCCCCC[n+]1ccc(/C=C/c2c[nH]c3ccccc23)c2ccccc21,·,4%,·,·,·,·
O=C1c2ccccc2NC(c2ccc(Cl)cc2Cl)N1Cc1ccccc1 (stereo not given),i,32µM*,-3%,-11%,-10,-12%
Cc1ccccc1NS(=O)(=O)c1ccc(OCC(=O)NCc2ccco2)cc1,i,-2%,0%,-10%,2,1%
Cc1cc(C)n(CC(=O)NNC(=O)c2ccc(OC(F)(F)F)cc2)n1,i,·,·,22%,-32,5%
Cc1ccc(S(=O)(=O)N2CCOCC2)cc1NC(=O)COC(=O)c1ccco1,i,-2%,·,13%,11,·
Cc1ccc(-c2nc3cc(NC(=O)C(C)C)ccc3o2)cc1C,i,28µM*,-1%,-3%,-3,-18%
COc1cc(CO)cc(Br)c1OCC(=O)O,i,2%,1%,-39%,·,7%
CN(C)C=Nc1ncc2c3ccccc3n(Cc3ccccc3)c2c1C#N,i,32µM*,0%,-19%,-8,10%
CCOC(=O)c1ccccc1NC1c2ccccc2C(=O)N1C1CCN(C(=O)OCC)CC1 (stereo not given),i,4%,1%,-13%,5,?
CCc1cc2c3c(c(=O)oc2cc1O)CCCC3,i,10µM*,10%,-4%,5,1%
Fc1ccc(-c2cc(-c3cccs3)cc(-c3ccccc3)n2)cc1,i,28µM*,0%,-11%,-3,2%
Cc1cnc(NC(=O)C2CC(=O)N(c3ccc4c(c3)OCCO4)C2)s1 (stereo not given),i,28µM*,·,-19%,-2,0%
SMILES,Akt phos inh,ClpP mod,RXFP1 ag,gsp agonist,RXFP1 antag,gsp antag
Cc1ccccc1-c1nc2ccccc2[nH]1,-124%*,?,0%,27%,0,-2%
C=CCOCCN1C(=O)C2C(c3ccccc3)C=CC(c3ccccc3)C2C1=O (stereo not given),i,-2%,2%,-24%,2,-26%
COc1ccc(C(=O)NCc2ccncc2)cc1S(=O)(=O)N1CCOCC1,i,-3%,-1%,17%,-11,4%
CCCCCC(=O)N1CCN(CCN=CC2=C(O)CC(c3cccs3)CC2=O)CC1 (stereo not given),i,32µM*!,1%,?,-17,1%
CCOC(=O)c1c(OCC)[nH]c2c1cc(O)c1ccccc12,i,22µM*,-2%,?,2,-20%
O=C(O)c1ccccc1NCc1ccsc1,i,·,5%,9%[15.4 µM],-11,-3%
CCOc1cc(-c2c(C#N)c(N)nc3c2CCc2ccccc2-3)ccc1O,i,-22%,0%,23%,-26,-26%
O=C(/C=C/c1ccc(-c2ccccc2[N+](=O)[O-])o1)c1ccco1,i,·,1%,-15%[15.4 µM],-64*,?
Cc1cccc(OCC(=O)Nc2cccc(C(=O)Nc3ccccc3C(=O)O)c2)c1,i,-2%,-3%,-14%,-10,-13%
COc1cc(C23CCCN(CCC(C(C)(C)C)C2)C32OCCO2)cc(OC)c1OC (stereo not given),i,5%,·,·,·,·
Cc1ccccc1C(=O)n1nc(-c2cccnc2)nc1NCc1ccc(F)cc1,·,-6%,-1%,·,-9,·
CCOC(=O)[C@]12CCCC=C1N(Cc1ccco1)C(=O)[C@H](CC(=O)NCC1CCCCC1)C2,i,1%,·,·,·,·
C=CCNc1oc(-c2ccc(OCC)cc2)nc1C#N,i,0.79µM*,1%,15%,-1,9%
Cc1cccc2c1NC(=O)/C2=C\C(=O)c1cccs1,i,-1%,1%,-2%,-92*,10%
CS(=O)(=O)n1nc(-c2ccco2)nc1NCc1ccccc1Cl,·,-2%,1%,·,12,·
COc1ccccc1-c1nn2c(-c3cc(C)[nH]n3)nnc2s1,·,-4%,·,·,·,·
Cc1c(CCC(C)C)c(=O)n2c([nH]c3ccccc32)c1C#N,·,3.2µM*,2%,22%,-2,13%
N#CC(C#N)=C1C=CC=CN1/C(=C\c1ccccc1Cl)C(=O)c1ccccc1,i,5%,-1%,4%,-82*,10%
COc1cc2c(N3CCOCC3)cc(O)c(CC(=O)Nc3ccccc3)c2cc1OC,i,28µM*,2%,2%,10,-11%
CCS(=O)(=O)c1nc(S(=O)(=O)c2ccc(C)cc2)c(N2CCN(C)CC2)s1,·,0%,25µM*,?,6,-3%
CCOC(=O)c1c(-c2ccccc2)csc1NC(=S)N(CC)CC,i,·,1%,7%[15.4 µM],?,-18%
